Results reported in PubChem BioAssay AID743279 (National Center for Advancing Translational Sciences (NCATS), 2014).
The whole screen tested about 360,000 compounds, of which about 17,000 (4.7%) were called active. About 5% were inconclusive and are not listed. No stated cut-off is given here; in the data, active means activity change below about -50%; inconclusive means mostly about -30% to -49%; inactive means weaker than that. The sample as a whole holds a higher share of actives than the screen did.

experiment: qHTS for Inhibitors of Inflammasome Signaling: IL-1-beta AlphaLISA Primary Screen; details: THP-1 LPS/ATP IL-1B secretion, 16 h; at 57.5 µM, stronger effect = lower value
Text: Inflammasomes are a set of intracellular multi-protein complexes that enable autocatalytic activation of inflammatory caspases and drive the innate immune response to counter harmful agents. […] A qHTS assay, based on AlphaLISA technology, was developed to screen the Molecular Libraries Small Molecule Repository (MLSMR) to look for novel inflammasome inhibitors. The assay detects IL-1B using AlphaLISA anti-IL-1B acceptor and donor beads. A decreased emission signal, indicating reduced IL-1B secretion, is the desired outcome for this assay. NIH Chemical Genomics Center [NCGC] NIH Molecular Libraries Probe Centers Network [MLPCN] MLPCN Grant: MH095513 Assay Provider: Shyam Biswal Ph.D., Johns Hopkins University Immunity. 2012 Jul 27;37(1):85-95. PMID: 22819042 [2] Curr Pharm Des. 2012;18(16):2320-8. PMID: 22390695
Three microliters containing 3000 THP-1 cells were dispensed into the wells of solid, white, tissue culture treated Greiner 1,536-well plates. Library compounds and positive control, Glyburide, were pin-transferred (23 nL) by a Kalypsys pin-tool equipped with a 1,536-pin array, resulting in final compound concentration ranges of 2.5 nM to 57.5 uM. After 1 hr of cell culture incubation (37 °C, 5% CO2), 1 microL of 1 microg/mL lipopolysaccharide (250 ng/mL, final) and 5 mM ATP (1.25 mM, final) were added to stimulate the cells. After 16 hr of cell culture incubation with the compounds, 1.5 uL of anti-IL-1B acceptor beads (6 ug/mL, final) and biotinylated antibody (0.6 nM, final) were added to the plate, followed by a 1 hr incubation at ambient temperature. To detect the secreted IL-1B, 1.5 uL of AlphaLISA SA-Donor beads (24 ug/mL, final) were added, followed by 30 min of incubation in the dark at ambient temperature. The AlphaLISA signal was read by a PerkinElmer EnVision plate reader with an ultrasensitive luminescence detector and 1536 Plate HTS AlphaScreen aperture (excitation of 680nm and emission of 615nm).
On the % scale 0 is the no-effect control and ±100 the full control effect.

Activity change, inactive:
Cc1ccc(C=O)c([B-](F)(F)F)c1 5.57%
C[C@H]1CN([C@@H](C)CO)S(=O)(=O)c2ccc(-c3cccc(F)c3)cc2O[C@@H]1CN(C)C -2.69%
Cc1[nH]c2ccccc2c1/C=N/NC(=O)CNC(=O)c1ccc2c(c1)OCO2 0%
O=S(=O)(O)c1cc2onnc2c2ccccc12 0%
CN1OC[C@@H]2CN(S(=O)(=O)c3cccc4ccccc34)[C@H](c3ccc(N4CCCCC4)cc3)C[C@@H]21 -6.93%
Cc1ccc(CC2(C)C(=O)Nc3ccc(OC(F)(F)F)cc32)cc1 (configuration not stated) -8.4%
CCc1ccc(-c2nn(-c3ccccc3C)cc2C(=O)N2CCN(C3CCS(=O)(=O)C3)CC2)cc1 (configuration not stated) 16.7%
O=C(Nc1ccc2c(c1)OCCO2)c1ccoc1 -12.9%
N#C/C=C(/c1ccc(F)cc1)N1CCOCC1 11.5%
c1ccc(-c2c[nH]c(-c3ccccc3)c2)cc1 14%
O=C(NCc1ccccc1)C1CNCC(C(=O)NCc2ccccc2)C1 (configuration not stated) -14.4%
COc1cc2c(cc1OC)CN(C(C)C(=O)Nc1cccc(S(=O)(=O)N3CCOCC3)c1)CC2 (configuration not stated) -4.78%
C#CCOCCOCCOCCNc1nc(N2CCN(C(=O)[C@H](C(C)C)n3cc(CCO)nn3)CC2)nc(N2CCN(C(=O)[C@H]([C@@H](C)CC)n3cc(CCCN=C(N)N)nn3)CC2)n1 -5.99%
CCOC1=C2[C@@H](CN(S(=O)(=O)c3ccc(C)cc3)[C@H]2c2ccccc2F)[C@H]2C(=O)N(Cc3ccccc3)C(=O)[C@H]2C1 0.677%
COc1ccc(C(=O)NCC[N+](C)(C)C)cc1 22.2%
CCOC(=O)c1ccccc1OC(=O)Oc1ccccc1C(=O)OCC -16.9%
COc1ccc(CNC(=O)COC(=O)c2sccc2C)cc1OC 12.1%
COc1ccc(C(=O)N2CCCN(C)CC2)c(OC)c1 33.4%
Cc1ccc(N2C(=O)CC(N3CCSCC3)C2=O)c(C)c1 (configuration not stated) 9.43%
CCC(=O)Nc1ccc(Nc2nc(Cl)nc(Nc3ccc(NC(=O)CC)cc3)n2)cc1 -8.11%
CC(CN1CCC(n2nccc2NC(=O)C2CCCC2)CC1)c1ccccc1 (configuration not stated) -14%
CCCCc1nc(SCC(=O)Nc2nnc(C(C)C)s2)n[nH]1 10.5%
O=C(Nc1ccc(N2CCCCC2)cc1)c1cc(S(=O)(=O)N2CCOCC2)ccc1F -27.8%
Cc1ccc(S(=O)(=O)N2CCN(C(=O)COC(=O)/C=C/c3cccc(Cl)c3)CC2)c(C)c1 23.3%
CC1CCCCC12NC(=O)N(CC(=O)Nc1ccc(S(=O)(=O)Nc3ncccn3)cc1)C2=O (configuration not stated) -5.14%
CCN1CCN(c2ccc([N+](=O)[O-])cc2C(=O)c2ccc(Cl)cc2)CC1 -7.81%
COc1cc(OC)cc(C2=Cc3ccccc3C(CC(=O)c3ccco3)N2c2ccc(-c3cnc(OC)nc3)cc2)c1 (configuration not stated) 3.59%
Cc1cc2nc(-c3ccc(Cl)cc3)c(Cc3cccc(F)c3)n2c(C)c1Br 0%
C=CCn1c(=O)n(C)c2c(=O)n(C)c(=O)n(C)c21 -2.57%
Cc1cccc(NC(=O)NC(=S)NC(=O)c2ccccc2)c1 -7.59%
CCOC(=O)C1=NN(c2ccc(Cl)cc2)/C(=C/C2=NCCc3cc(OC)c(OC)cc32)S1 -28.4%
O=C(CSc1nnc(-c2ccncc2)n1-c1ccc(Cl)cc1)Nc1ccc(C(=O)O)cc1 8.71%
O=C(COC(=O)c1ccc[nH]c1=O)Nc1ccc2c(c1)OC(F)(F)O2 23.1%
Cc1nc2ccccc2nc1N/N=C/c1ccc(O)cc1O 144%
COc1ccc(C(=O)NC(C)Cn2nc(C)cc2C)cc1OC1CCN(C(C)=O)CC1 (configuration not stated) 0%
CCCN(C(=O)COC(=O)CNS(=O)(=O)c1ccc(NC(C)=O)cc1)C1CCS(=O)(=O)C1 (configuration not stated) 14.5%
CCOc1ccc(S(=O)(=O)N2CCN(C(=S)NCC3CCCO3)CC2)cc1 (configuration not stated) 8.09%
CCNC(=O)C1(C)CCN(C(=O)c2ccccc2)C1 (configuration not stated) 26.9%
Cc1cccc(C(=O)C(O)(c2ccccc2)C2CCCCC2=O)c1 (configuration not stated) 16.6%
CCNC(=O)COC(=O)/C=C/c1c(C)nn(Cc2cccc(OC)c2)c1Cl -4.38%
O=C1OCCN1C(=O)[C@H]1[C@H](c2ccc(F)cc2)C(c2ccccc2)=NN1c1ccc(Br)cc1 -15.9%
OC(c1ccc(Cl)cc1)c1ncc(-c2ccc(Cl)cc2)[nH]1 (configuration not stated) -2.78%
COc1cccc(OC)c1C(=O)Nc1ccc2c(c1)n(C)c(=O)n2C 0%
CCCCc1nc2ccccc2c(NC(=O)CN2CCN(C)CC2)c1CCC -6.28%
COc1ccc(CCNc2nc3ccc(C)cc3n3cnnc23)cc1OC 13.3%
CCc1nnc(NC(=O)c2ccco2)s1 10%
Cc1cccc2cc(CN(Cc3cccs3)C(c3nnnn3C3CCCC3)C(C)C)c(=O)[nH]c12 (configuration not stated) 0%
Cc1csc(=O)n1CCC(=O)OCC(=O)Nc1ccc(N2CCOCC2)cc1 0%
C[C@H](CO)N1C[C@H](C)[C@H](CN(C)C(=O)c2ccncc2)OCc2ccccc2-c2c(n(C)c3ccccc23)C1=O 42.4%
COc1ccc(S(=O)(=O)N2CCN(C(=S)NCC3CCCO3)CC2)cc1OC (configuration not stated) 41.3%
O=C(c1ccc(C(F)(F)F)cc1)N1CCC(=O)N([C@H](COCc2ccccc2)Cc2ccccc2)CC1 -29.6%
NC(=O)C1(N2CCCCC2)CCN(C2CC(=O)N(Cc3ccc(N4CCCC4=O)cc3)C2=O)CC1 (configuration not stated) -8.36%
CC1(C(=O)Nc2cccc(Oc3ccccc3)c2)CCN1Cc1ccccc1Cl (configuration not stated) -0.171%
CC1(C(=O)Nc2ccc3c(c2)OCCO3)CN(S(C)(=O)=O)CC(=O)N1Cc1cccc(F)c1 (configuration not stated) -9.42%
Cc1cccc(C(=O)NC(=S)N(C)C2CCCCC2)c1 -1.28%
CC1CN(C(=O)c2ccc3c(c2)OCO3)OC(c2ccccc2)O1 (configuration not stated) -0.281%
COc1cc(C(=S)N2CCOCC2)cc(OC)c1OC(=O)c1cc([N+](=O)[O-])cc([N+](=O)[O-])c1 22%
CCCCCNC(=O)C(c1ccc(OC)cc1)n1c(=O)c(-c2ccccc2)nc2ccccc21 (configuration not stated) -10.4%
Cc1ccsc1/C=C1\SC(N2CCOCC2)=NC1=O -26%
CCCc1cc(=S)n2c([nH]c3ccccc32)c1C#N -9.7%
CC(=O)Nc1ccc(-c2cn3cccnc3n2)cc1 -2.21%
Cc1ccc(C(O)c2ncc(-c3ccccc3F)[nH]2)cc1F (configuration not stated) 0.413%
CN(C(=O)c1cccc(NC(=O)Cc2ccc(NC(=O)C3CCCN(C(=O)C4CC4)C3)cc2)c1)C1CC1 (configuration not stated) 54.5%
CC(C)Oc1ccc(C2NC(=O)NC2=O)cc1 (configuration not stated) 10.2%
CC1(C(=O)NS(=O)(=O)c2cccc(F)c2)CCN1C(=O)Cc1ccc(Cl)cc1Cl (configuration not stated) -15.9%
O=C(NNC(=O)C(O)c1ccccc1)NC1CCCCC1 (configuration not stated) 14.4%
COc1ccc(NC(=O)N(C)C[C@H]2Oc3ncc(C#C[C@@H](C)O)cc3C(=O)N([C@H](C)CO)C[C@H]2C)cc1 -13.1%
COc1ccc(C(C)=O)cc1COc1ccc(Cl)c(C)c1 -8.14%
C#CCOc1ccc(/C=C2/C(=O)NN(c3ccccc3)C2=O)cc1OC 11.3%
CN(C)C(=S)N=c1ssc(=S)n1Cc1ccco1 1.33%
CCC(C)C(=O)Nc1cc([N+](=O)[O-])ccc1Cl (configuration not stated) 4.95%
CC1=NC2(CCCc3c2no[n+]3[O-])N(O)C1(C)C (configuration not stated) 1.59%
COc1cccc(CN(C)CC(=O)NCc2ccccc2Cl)c1OC 1.26%
Cc1nc(-c2ccc(Cl)cc2)sc1C(=O)CBr 0%
COc1c(C)cc(C(O)c2ncc(-c3cccc(C(F)(F)F)c3)[nH]2)cc1C (configuration not stated) -19.6%

Activity change, active:
CSCCC(NC(=O)COc1ccccc1)C(=O)N1CCN(c2cccc(C(F)(F)F)c2)CC1 (configuration not stated) -61.8%
COc1cccc(/C(C)=N/Nc2ncc(Cl)cc2Cl)c1 -80.6%
COc1ccc(C(=O)NC2CCCc3c2cnn3-c2cccc(C)c2C)c(OC)n1 (configuration not stated) -78.6%
COc1cccc(-c2nn(-c3ccccc3)cc2/C=C(\C#N)C(=O)NCCCn2ccnc2)c1 -84%
CC(C)N(C(=O)CSc1nc(COc2ccccc2)nc2ccccc12)C(C)C -71.7%
O=C(CCN1CCCCC1)N=Nc1c(O)[nH]c2ccccc12 -74.6%
C#CCN(C[C@@H]1[C@@H](OC(=O)NC2CC2)[C@@H](OC(=O)NC2CC2)Cn2c(=O)ccc(=O)n21)S(=O)(=O)c1ccc(C)cc1 -84.6%
CCc1ccc(NC(=O)Nc2ccncc2)cc1 -73.4%
C[C@@H]1C[C@@H]2O[C@H]2/C=C\C=C\C(=O)Cc2c(Cl)c(O)cc(O)c2C(=O)O1 -108%
Cc1ccc(NC(=O)c2cc([N+](=O)[O-])ccc2Cl)c(O)c1 -76%
COc1ccc(/C=C2\CCc3ccccc3C2=O)c(OC)c1OC -71%
CCCNC(=O)CSc1nc(Cc2ccccc2)nc2ccccc12 -58.7%
CCN(CC)S(=O)(=O)c1ccc(NC(=O)c2cccnc2Cl)c(NC(=O)c2cccnc2Cl)c1 -102%
O=S(=O)(NCC1CCCO1)c1cnc(Cl)c(Cl)c1 (configuration not stated) -65.5%
COc1ccc(-c2cc(NC=O)c3ncc(-c4ccccc4)n3c2)cc1OC -59.3%
CCNC(=O)CN(c1ccc(C)cc1)S(=O)(=O)c1ccc(SC)cc1 -55.3%
CCCCCCSc1ccc([C@@H]2[C@@H]3C(=O)N(CC)C(=O)[C@@H]3[C@]3(C(=O)OC)CCCCN23)cc1OC -74.8%
COc1cc(/C=C(\C#N)c2nc3ccccc3[nH]2)ccc1O -65.7%
O=C(COC(=O)Cn1cnc2ccccc2c1=O)NCC12CC3CC(CC(C3)C1)C2 -52.9%
CCn1c(/C=C/Nc2ccccc2)[n+](CC)c2ccc(C(=O)OCC(F)(F)F)cc21 -98.2%
CN(CC(=O)NC1CCN(Cc2ccccc2)CC1)S(=O)(=O)c1ccc(Cl)s1 -53.7%
Cn1cc(C2OC(=O)c3ccccc32)c2ccccc21 (configuration not stated) -66%
